According to the antibiotic and cytotoxicity screens of Wong et al. (2023):
Among all 39,000 compounds or so, about 3,300 (8.5%) were called active. Shown is part of a subset that was picked to be rich in actives.

The compounds below were run on HepG2 (assay: cytotoxicity call (relative viability < 0.9)). Conditions: 10 µM.

Compound | cytotoxicity call
CNC[C@@H]1Oc2ccc(NC(=O)Cn3cnnn3)cc2CC(=O)N([C@@H](C)CO)C[C@H]1C | active
Clc1ccc2c(c1)[C@H]1C=CC[C@@H]1[C@@H](c1ccccc1)N2 | inactive
CCN1CCN(c2ccc(Nc3cc(N(C)C(=O)Nc4c(Cl)c(OC)cc(OC)c4Cl)ncn3)cc2)CC1 | active
N[C@@H](CCO)c1cccc(Cl)c1 | inactive
O=C1OCCN1N=Cc1ccc([N+](=O)[O-])o1 | active
Cc1ccc(S(=O)(=O)Nc2ccc3c(c2)C(=O)N([C@H](C)CO)C[C@H](C)[C@@H](CN(C)Cc2ccc(Cl)c(Cl)c2)OCCCC[C@H](C)O3)cc1 | inactive
C[C@@H]1CCCCO[C@H](CN(C)Cc2ccc(C(F)(F)F)cc2)[C@H](C)CN([C@@H](C)CO)C(=O)c2cc(NS(=O)(=O)c3ccc(F)cc3)ccc2O1 | inactive
C[C@H](CO)N1C[C@H](C)[C@H](CN(C)S(=O)(=O)c2ccc(F)cc2)Oc2ccc(NC(=O)c3ccncc3)cc2C1=O | inactive
C[C@@H]1CN([C@H](C)CO)C(=O)Cc2cc(NC(=O)Nc3ccc(C(F)(F)F)cc3)ccc2O[C@H]1CN(C)C(=O)Nc1ccc2c(c1)OCO2 | inactive
C[C@@H]1CCCCO[C@@H](CN(C)S(C)(=O)=O)[C@H](C)CN([C@@H](C)CO)C(=O)c2cc(NS(=O)(=O)c3ccccc3)ccc2O1 | inactive
C[C@H]1CN([C@@H](C)CO)C(=O)Cc2cc(NC(=O)CCC(F)(F)F)ccc2O[C@@H]1CN(C)S(=O)(=O)c1ccccc1 | inactive
C[C@H]1CN([C@@H](C)CO)C(=O)Cc2cc(NC(=O)Nc3ccc(C#N)cc3)ccc2O[C@H]1CN(C)S(=O)(=O)c1ccc(Oc2ccccc2)cc1 | inactive
COc1ccc(CNCC(=O)O)cc1 | inactive
COc1ccc(S(=O)(=O)N(C)C[C@@H]2OCCCC[C@H](C)Oc3ccc(NC(=O)Nc4ccc(F)cc4)cc3C(=O)N([C@H](C)CO)C[C@@H]2C)cc1 | inactive
Cc1noc(C)c1S(=O)(=O)Nc1ccc2c(c1)C(=O)N([C@@H](C)CO)C[C@@H](C)[C@@H](CN(C)C(=O)Nc1ccc(F)cc1)OCCCC[C@@H](C)O2 | inactive
C[C@H]1CN([C@@H](C)CO)C(=O)c2c(c3ccccc3n2C)-c2ccccc2CO[C@H]1CN(C)S(=O)(=O)c1ccc(Cl)cc1 | active
O=C(O)[C@H]1CCCC[C@@H]1C(=O)N1CCOCC1 | inactive
COc1ccc(NC(=O)Cn2c(=O)c3c(OC)ccnc3n(C)c2=O)c(OC)c1 | inactive
CN1CCN(C(=O)C[C@H]2CC[C@@H]3[C@H](COC[C@H](O)CN3C(=O)C3CC3)O2)CC1 | inactive
C=C(C)C(=O)N1CCC=CC1=O | inactive
N#CCNC(=O)CN1C(=O)c2ccccc2C1=O | inactive
Cc1cccc(S(=O)(=O)N2C[C@H](O)COC[C@@H]3O[C@@H](CC(=O)NCCCN4CCOCC4)CC[C@H]32)c1 | inactive

Compound | cytotoxicity call
O=C(C[C@H]1C[C@@H]2c3cc(NS(=O)(=O)c4ccc(F)cc4)ccc3O[C@@H]2[C@H](CO)O1)N1CCOCC1 | inactive
C[C@@H]1CN([C@H](C)CO)C(=O)c2cc(NC(=O)Nc3cccc4ccccc34)ccc2O[C@@H](C)CCCCO[C@H]1CN(C)Cc1ccc2c(c1)OCO2 | active
C[C@@H]1CN([C@H](C)CO)S(=O)(=O)c2ccc(C#CC3CCCC3)cc2O[C@@H]1CN(C)C(=O)Cc1ccncc1 | inactive
C[C@@H]1CN([C@@H](C)CO)C(=O)Cc2cc(NC(=O)Nc3ccc4c(c3)OCO4)ccc2O[C@H]1CN(C)S(C)(=O)=O | inactive
COc1ccccc1CN1C(=O)c2ccccc2[C@@]2(Cc3ccccc3N(Cc3ccccc3)C2=O)[C@@H]1c1ccc(CO)cc1 | inactive
O=c1[nH][n+](-c2ccccc2)no1 | inactive
O=C(C[C@@H]1C=C[C@H](NS(=O)(=O)c2ccc(F)cc2)[C@H](CO)O1)N1CCC(Cc2ccccc2)CC1 | inactive
CNC[C@@H]1Oc2ccc(NC(=O)Cn3cnnn3)cc2C(=O)N([C@H](C)CO)C[C@@H]1C | inactive
C[C@@H]1CCCCO[C@@H](CN(C)C(=O)Nc2cccc3ccccc23)[C@@H](C)CN([C@@H](C)CO)C(=O)c2cc(NC(=O)c3ccccc3)ccc2O1 | inactive
Cc1noc(C)c1NC(=O)N[C@@H]1C=C[C@@H](CC(=O)N2CCN(C)CC2)O[C@@H]1CO | inactive
C[C@@H]1CCCCO[C@@H](CN(C)S(=O)(=O)c2ccc(Cl)cc2)[C@@H](C)CN([C@@H](C)CO)C(=O)c2cc(NC(=O)CCC(F)(F)F)ccc2O1 | inactive
C[C@@H]1CCCCO[C@@H](CN(C)C(=O)c2ccccc2)[C@H](C)CN([C@@H](C)CO)C(=O)c2cc(NC(=O)c3ccccc3)ccc2O1 | inactive
CN(CC=CC#CC(C)(C)C)Cc1cccc2ccccc12.Cl | inactive
CN1C(=O)c2cc(NC(=O)Cc3cccs3)ccc2OC[C@H]2O[C@@H](CC(=O)NCCc3ccncc3)CC[C@H]21 | inactive
C[C@H](CO)N1C[C@H](C)[C@H](CN(C)Cc2ccc(C(=O)Nc3ccccc3N)cc2)Oc2c(NC(=O)c3ccc(-c4nccs4)cc3)cccc2C1=O | inactive
C=CC[C@H](CC(=O)N(CCO)Cc1ccccc1)C(=O)N[C@H](COC(=O)[C@@H](CC=C)CC(=O)OC(C)(C)C)Cc1c[nH]c2ccccc12 | inactive
C[C@H]1CCCCO[C@H](CN(C)Cc2ccc(C(F)(F)F)cc2)[C@@H](C)CN([C@@H](C)CO)C(=O)c2cc(NC(=O)CCCN(C)C)ccc2O1 | active
CCN1CCC[C@@H]1CN1CNC(=S)NC1 | active
COc1ccc(CN(C)C[C@@H]2OCCCC[C@@H](C)Oc3ccc(NC(=O)Nc4ccc5c(c4)OCO5)cc3C(=O)N([C@H](C)CO)C[C@@H]2C)cc1 | inactive
C[C@H](CO)N1C[C@H](C)[C@H](CN(C)Cc2ccc(Oc3ccccc3)cc2)Oc2ccc(NC(=O)Nc3cccc4ccccc34)cc2CC1=O | inactive
C[C@@H]1CCCCO[C@@H](CN(C)S(=O)(=O)c2ccccc2)[C@H](C)CN([C@H](C)CO)C(=O)c2cc(NC(=O)c3ccccc3)ccc2O1 | inactive
C[C@@H]1CCCCO[C@@H](CN(C)Cc2ccc3c(c2)OCO3)[C@H](C)CN([C@@H](C)CO)C(=O)c2cc(NC(=O)Nc3ccc4c(c3)OCO4)ccc2O1 | inactive
